# In PubChem BioAssay AID1490 (National Center for Advancing Translational Sciences (NCATS), 2009):
# The whole screen tested about 310,000 compounds, of which about 11,000 (3.5%) were called active. Not shown: some 4% with an inconclusive outcome. The call rests on the fitted dose curve; in most records, active means well fitted inhibition curve with a large enough effect; inconclusive means small, poorly fitted or top-dose-only effect, or another doubt; inactive means no such curve, though single readings can be large or run the other way. The entries come from a sample that favours actives as a whole. More than one record can exist for a structure, and the calls need not agree.
# Biological target: 4'-phosphopantetheinyl transferase ffp (Bacillus subtilis) (UniProt Q9F4F7)
# Assay: qHTS Assay for Inhibitors of Bacillus subtilis Sfp phosphopantetheinyl transferase (PPTase);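 further: the enzyme is Sfp with the accession as filed and its product quenches rhodamine fluorescence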;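 on largest response in the series, negative = inhibition: 0% = enzyme reaction without inhibitor and -100% = no enzyme wells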
# Conditions: Biochemical Sfp PPTase activity
# Method in brief: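 Step 1, compound plus 15 nM Sfp-PPTase, 15 min, room temperature. Step 2, add rhodamine-CoA (5 uM) and BHQ-2-YbbR (12.5 uM). Step 3, read 525/598 nm fluorescence at 0 and 30 min.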
# Potency means the concentration at half of the fitted maximal effect.
SMILES,"largest response in the series, negative = inhibition",Potency
CCCOc1ccc(CNC(=O)C2CCN(c3nn4c(=O)cc(C)nc4s3)CC2)cc1,7.3% (inactive),–
CN(C)CCCNC(=S)N1CCN(c2nc(-c3ccccc3)cs2)CC1,-3.69% (inactive),–
Cc1ccc(NC(=O)/C(=C\c2ccccc2)NC(=O)c2ccco2)cc1,12.3% (inactive),–
O=C(c1ccc(Br)o1)N1CCN(CCOc2ccccc2)CC1,15.3% (inactive),–
COc1ccc(CCn2c(=N)c(C(=O)NCc3ccco3)cc3c(=O)n4cccc(C)c4nc32)cc1,-13.5% (inactive),–
C/C(=N\Nc1ncc(Cl)cc1Cl)c1cccs1,–,39.8 µM (active)
Cc1ccc(Nc2ccccc2N)cc1,-23.1% (inactive),–
Cc1ccc(-c2nc(C#N)c(NCCCn3ccnc3)o2)cc1,-4.22% (inactive),–
COc1ccc(-c2n[nH]c3c2CN(C(=O)c2ccc(F)cc2)CC3)cc1,5.79% (inactive),–
COc1ccc(NC(=O)CSc2nncc(=O)n2N)cc1OC,9.26% (inactive),–
O=C(COc1ccc(Cl)cc1Cl)N/N=C/c1ccccn1,-29.7% (inactive),–
Cc1ccc(/C([O-])=C(/C(=S)NCc2ccco2)[n+]2ccccc2)cc1[N+](=O)[O-],–,25.1 µM (active)
O=C(NCCNc1ccc([N+](=O)[O-])cc1Cl)c1ccccc1F,13.9% (inactive),–
COCCNC(=O)C1CCN(C(=O)C2CC(=O)N(c3ccc(C)cc3)C2)CC1 (stereo not drawn),10.9% (inactive),–
Fc1ccc(/C=N/n2c(COc3ccccc3)n[nH]c2=S)cc1,–,56.2 µM (active)
CC1(C(=O)NNC(=S)NCC2CCCO2)CC1(Cl)Cl (stereo not drawn),17.2% (inactive),–
CN(C)c1ccc(-c2nnc(-c3cccnc3)o2)cc1,7.75% (inactive),–
CC(=O)Oc1cccc(C(=O)Nc2ccccc2NC(=O)c2cccc(OC(C)=O)c2)c1,11.7% (inactive),–
O=C(CN(C(=O)CNC(=O)c1cccs1)c1cccc(F)c1)NC1CCCCC1,6.32% (inactive),–

SMILES,"largest response in the series, negative = inhibition",Potency
Cc1cc(C)n(-c2ccc(NC(=O)C3CCCCN3C(=O)c3cccs3)cc2)n1 (stereo not drawn),4.09% (inactive),–
Cc1cccc(NC(=O)C(C)SCc2ccccc2)c1 (stereo not drawn),3.73% (inactive),–
COc1ccc(N(Cc2cc3ccc(C)cc3[nH]c2=O)S(=O)(=O)c2ccccc2)cc1,6.39% (inactive),–
O=C(c1n[nH]c2c1CCC2)N1CCCC(Nc2cccc(F)c2)C1 (stereo not drawn),4.84% (inactive),–
CCN(CC(=O)NCc1cccs1)C(=O)c1cccc(S(=O)(=O)Nc2ccccc2OC)c1,9.95% (inactive),–
Cc1cc(C)c2nc(N(CCN(C)C)C(=O)/C=C/c3cccs3)sc2c1,–,89.1 µM (active)
CCN1C(=O)/C(=C2/Sc3ccccc3N2CCCS(=O)(=O)O)SC1=S,8.36% (inactive),79.4 µM (active)
Cc1ccc2c(c1)N(S(=O)(=O)c1cc(-c3cc(C)no3)ccc1C)CCO2,-4.57% (inactive),–
O=[N+]([O-])c1cccc2ncccc12,8.82% (inactive),–
CC(=O)Nc1ccc(N2CCOCC2)c(C(=O)Nc2cccc(C)c2)c1,6.24% (inactive),–
O=S(=O)(NC1CCCC1)c1ccc(-n2cnnn2)cc1,25.6% (inactive),–
O=C(CN1C(=O)COc2ccc(Cl)cc21)Nc1ccc(N2CCOCC2)cc1,9.73% (inactive),–
O=C(CSc1ccc(-c2ccco2)nn1)NCc1ccc2c(c1)OCO2,–,50.1 µM (active)
O=CN1CCN(C(=O)c2ccc3c(c2)OCO3)CC1,5.66% (inactive),–
COc1ccc(C2=NN(C(C)=O)C(c3ccccc3)C2)cc1 (stereo not drawn),9.33% (inactive),–
COC(=O)c1[nH]c2cccc(C)c2c1NC(=O)CN1CCCc2ccccc21,-4.7% (inactive),–
O=c1oc(-c2ccco2)nc2sc3c(c12)CCCCC3,2.61% (inactive),–
Cc1ccc(OCCCn2c(=O)oc3ccccc32)cc1,-10.3% (inactive),–
CCC(c1nnnn1C1CCCC1)N(Cc1cccs1)Cc1cc2cccc(C)c2[nH]c1=O (stereo not drawn),9.11% (inactive),–

SMILES,"largest response in the series, negative = inhibition",Potency
CCCCC(C(=O)NC(C)(C)C)N(Cc1ccccc1)C(=O)c1snc(C(N)=O)c1N (stereo not drawn),3.56% (inactive),–
CCOC(=O)C1CCCN(S(=O)(=O)c2ccc(-n3cnnn3)c(C)c2)C1 (stereo not drawn),13.1% (inactive),–
O=C(CSc1ncn[nH]1)NCc1ccc2c(c1)OCO2,9.23% (inactive),–
O=C(c1cccc(F)c1)N1CCC2(CC1)CCN(c1ccccc1)CC2,2.37% (inactive),–
COc1cc(OC)c(C(=O)N2CCCC2)cc1OC,10.6% (inactive),–
O=c1oc2ccccc2c(NC2CCCCC2)c1NS(=O)(=O)c1ccc(Cl)cc1,4.82% (inactive),–
CCCCOc1ccc(-c2ncc(C(=O)OCC)c(N)n2)cc1,3.34% (inactive),–
CC(C)N(C(=O)Cn1cc(S(=O)(=O)CC(=O)N2CCOCC2)c2ccccc21)C(C)C,4.5% (inactive),–
CC1C(=O)C(C)C(c2ccc(O)cc2)NC1c1ccc(O)cc1 (stereo not drawn),4.83% (inactive),–
CC(C)(C)NC(=O)COc1ccc(CNc2ccc3[nH]c(=O)[nH]c3c2)cc1,–,56.2 µM (active)
O=C(O)c1ccc(NC(=O)c2ccc(COc3ccc(Cl)cc3)o2)cc1,9.95% (inactive),–
CN1C2CCC1CC(NC(=O)c1ccc([N+](=O)[O-])cc1)C2 (stereo not drawn),9.32% (inactive),–
C=CC1=C2C=C(C3CC3)N(CC(C)C)C=C2C(=O)C(C)(OC(=O)c2ccco2)C1=O (stereo not drawn),5.15% (inactive),–
COc1ccccc1N1CCN(S(=O)(=O)CCNC(=O)c2ccc(OC(C)C)cc2)CC1,3.56% (inactive),–
NNC(=O)CNC(c1ccccc1)c1cc(Cl)ccc1NC(=O)c1ccccc1 (stereo not drawn),5.82% (inactive),–
Cc1ccc(-c2cc(C(=O)N/N=C/C=C/c3ccco3)c3ccccc3n2)cc1C,–,28.2 µM (active)
Cc1cccc(NC(=O)/C(=C\c2ccco2)NC(=O)c2ccccc2)c1,–,50.1 µM (active)
N#CC1=C(N)C(C#N)(C#N)[C@H](c2ccsc2)[C@H]2COCC=C12,–,2.51 µM (active)
O=S(=O)(Nc1ccc2nc(-c3ccco3)[nH]c2c1)c1ccccc1,–,28.2 µM (active)
